In PubChem BioAssay (NCI):
About 83,000 compounds went through this panel and 20% of them were active in at least one assay; those are over-represented in the sample as a whole.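 Testing used 96-well plates and a 48-hour single-concentration exposure. Example: -40 means 40% of the starting cells died.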 The source made the active and inactive calls. How the source made its calls: active means growth percent below 10; inactive means the rest.

The compounds below were run on HL-60(TB) leukemia (assay: NCI-60 one-dose screen, 48 h (100 = growth as untreated, 0 = no growth, -100 = all killed)). Details: 10 µM unless noted.

SMILES | growth
COc1ccncc1C#Cc1cncc(C(=O)Nc2ccc(CN3CCN(C)CC3)c(C(F)(F)F)c2)c1 | 8.01% (active)
C=C(C)[C@@H]1CC[C@]2(C(=O)NC3CCCCC3)CC[C@]3(C)[C@H](CC[C@@H]4[C@@]5(C)CCC(=O)C(C)(C)[C@@H]5CC[C@]43C)[C@@H]12 | 76.6% (inactive)
O=C1NC(=O)C(c2coc3cc(Br)ccc23)=C1c1c[nH]c2ccccc12 | 13.1% (inactive)
COc1nc(Nc2cccc(C(F)(F)F)c2)nc(OC)n1 | 92.7% (inactive)
O=C1Nc2ccccc2/C1=C/c1cccs1 | 107% (inactive)
C[C@]12CC[C@@H]3c4ccc(O)cc4CC[C@H]3[C@@H]1CC[C@@H]2NS(=O)(=O)c1ccc(C(F)(F)F)cc1 | 19.5% (inactive)
O=C(Cn1cc(CO)nn1)Nc1nc2ccccc2s1 | 97.1% (inactive)
CN1CCN(CCCNC(=O)c2c3c(n4ccccc24)C(=O)c2ncccc2C3=O)CC1 | -25.4% (active)
C#Cc1cc2c(N)c(C(=O)c3cc(OC)c(OC)c(OC)c3)[nH]c2cc1OC | -6.26% (active)
NC(=O)c1cc(I)ccc1NC(=O)/C=C/c1ccccc1Cl | -34.5% (active)
Clc1ccc(-c2nc(-c3ccco3)cn3ccnc23)cc1 | 102% (inactive)
Cc1ccc(C2CC(c3cccc(Nc4ccncc4)c3)=NN2c2ccc(Cl)cc2)cc1 (stereo not given) | -55.6% (active)
Oc1c(I)cc(I)cc1CN(Cc1ccccn1)Cc1ccccn1 | 2.58% (active)
c1ccc2c(-c3c4ccsc4cc4[nH]c5ccccc5c34)c[nH]c2c1 | 14.3% (inactive)
C=C(C)[C@@H]1CC[C@]2(C)[C@H](CC=C3[C@@H]4CC(C)(C)CC[C@]4(C=O)CC[C@]32C)[C@@]1(C)CCCN | -3.43% (active)
O=C(CSc1nnc(Nc2ccccc2)s1)NCCc1ccc(F)cc1 | 110% (inactive)
Cc1ccccc1Nc1nc2nonc2nc1Nc1cccc(C)c1C | 69.8% (inactive)
c1ccc2c(c1)Oc1ccccc1C2C1c2ccccc2Oc2ccccc21 | 99.4% (inactive)
CN(C)c1ccc(N=Nc2cccc3ccccc23)cc1 | 77.4% (inactive)
CC(=O)c1nn(-c2ccccc2)/c(=N\N=C\c2coc3ccc(F)cc3c2=O)s1 | 105% (inactive)

SMILES | growth
COC(=O)C(N)CC(C)C (stereo not given) | 94.6% (inactive)
Cc1cc(N2CCCC2)nc(NCc2cc(Nc3ccnc4cc(Cl)ccc34)ccc2F)n1 | -61.1% (active)
CCSc1oc(-c2ccccc2)nc1[P+](c1ccccc1)(c1ccccc1)c1ccccc1 | -35.1% (active)
c1ccc(-c2n(Cc3ccc4ccccc4c3)c3ccccc3[n+]2Cc2ccc3ccccc3c2)cc1 | -49.3% (active)
Cc1ccc(C(SCC(N)C(=O)O)(c2ccccc2)c2ccc(C)cc2)cc1 (stereo not given) | -36% (active)
Cc1ccc(Nc2cc(N)nc(N)n2)cc1 | 99.6% (inactive)
COc1ccc(-c2ccc(-c3ccc(C(=N)N)cn3)s2)cc1Cl | -55.3% (active)
COc1ccc2[nH]cc(C3(c4c[nH]c5ccc(OC)cc45)C(=O)Nc4ccc(F)cc43)c2c1 | -40.3% (active)
Nc1ccc(CC[C@H]2CCC/C=C/[C@@H]3C[C@H](O)C[C@H]3[C@H](O)/C=C/C(=O)O2)cc1 | -8.51% (active)
COc1cccc2c1Cc1ccccc1-2 | 97.5% (inactive)
O=C(CCc1nc2sc3c(c2c(=O)[nH]1)CCC3)NCc1cn(-c2ccccc2)nc1-c1ccccc1 | 98.7% (inactive)
CC1C2CCC(C2)C1COCCOCCO (stereo not given) | 108% (inactive)
O=C(O)C(SC(C(=O)O)c1ccccc1)c1ccccc1 (stereo not given) | 95% (inactive)
CCn1cc(C(=O)O)c(=O)c2cc(F)c(N3CCN(S(=O)(=O)c4ccc(Cl)cc4)CC3)cc21 | 8.96% (active)
CC(=O)c1nc2ccccc2n1CC(=O)c1cccc(Cl)c1 | -28.9% (active)
NN=C(c1ccc(Cl)cc1)c1ccc(Cl)cc1 | 131% (inactive)
CC(C)(C)[Si](C)(C)OC1[C@@H](O[Si](C)(C)C(C)(C)C)[C@@H](CNC(=O)NC(=O)NC(=O)CI)O[C@H]1n1cnc2c(NC(=O)Nc3ccccc3)ncnc21 (stereo not given in full) | -67.1% (active)
COC(=O)c1ccc2cc(OC)c(OC)cc2c1 | 94.8% (inactive)
Nc1ccc2c(S(=O)(=O)O)ccc(S(=O)(=O)O)c2c1 | 76.2% (inactive)
Cc1ccc(C2CC(c3ccc(Nc4nc(NCCO)nc(Nc5ccc(Cl)cc5)n4)cc3)=NN2c2cc(Cl)cc(Cl)c2)cc1 (stereo not given) | 100% (inactive)
